The text below walks through data of PubChem BioAssay (NCI).

Test systems include SR leukemia; RPMI-8226 leukemia; OVCAR-8 ovarian; OVCAR-5 ovarian; OVCAR-4 ovarian; SK-OV-3 ovarian; IGROV1 ovarian; OVCAR-3 ovarian; HS 578T breast; NCI/ADR-RES ovarian; T-47D breast; BT-549 breast; MDA-MB-435 melanoma; SW-620 colon; MCF7 breast; HCT-116 colon; HCC-2998 colon; KM12 colon; MDA-MB-468 breast.
Assay in all cases: NCI-60 one-dose screen, 48 h (100 = growth as untreated, 0 = no growth, -100 = all killed)
What all share (settings): 10 µM

This is part of a sample that, as a whole, favours compounds with a hit. Of some 83,000 tested, about 20% had one in any assay.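 Results are percent growth after 48 hours of single-concentration exposure. 100 means growth as in untreated cells, lower positive values show inhibition; negative values down to -100 show cell death.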 Values without a mark were called inactive. The source made the active and inactive calls. How the source made its calls: active means growth percent below 10; inactive means the rest.

In the case of `CCOC(=O)CNC(=O)CN(Cc1ccccc1)C(=O)[C@@]1(C)CCC[C@]2(C)[C@H]3C[C@H]4C(C(C)C)=C[C@]3(CC[C@H]21)[C@@H]1C(=O)OC(=O)[C@@H]14`, the growth in the experiment on SR leukemia is 4.44% (active); with RPMI-8226 leukemia it was 15.2%; with OVCAR-8 ovarian, 55.9%; with OVCAR-5 ovarian it was 105%; with OVCAR-4 ovarian, 62.2%; in the experiment with SK-OV-3 ovarian, 89.4%. Moreover, the growth is 41.8% in the experiment on IGROV1 ovarian; 44.1% with OVCAR-3 ovarian; 60.3% in the experiment on HS 578T breast; 45.3% with NCI/ADR-RES ovarian; 67.4% in the experiment on T-47D breast; 76.2% in the experiment with BT-549 breast. Further, the growth in the experiment on MDA-MB-435 melanoma was 78.5%; with SW-620 colon, 79.4%; with MCF7 breast it was 30.7%; in the experiment with HCT-116 colon, 37.4%; with HCC-2998 colon it was 69.6%; in the experiment with KM12 colon it was 53%. Moreover, in the experiment on MDA-MB-468 breast, the growth is 48.9%.
Take `CCCn1c(=O)c2[nH]c(-c3ccc(OCc4nc5ccc(C)cc5[nH]4)cc3)nc2n(CCC)c1=O`: the growth is 11.6% with SR leukemia; 29.3% with RPMI-8226 leukemia; 17.3% with OVCAR-8 ovarian; 40.6% with OVCAR-5 ovarian; 0.252% (active) with OVCAR-4 ovarian; 4.62% (active) with SK-OV-3 ovarian. Further, the growth in the experiment on IGROV1 ovarian is 37%; with OVCAR-3 ovarian it was 18.2%; in the experiment with HS 578T breast, -12.4% (active); with NCI/ADR-RES ovarian, 31.7%; with T-47D breast, -13.2% (active); with BT-549 breast it was 36.3%. Also, the growth with MDA-MB-435 melanoma was 49.1%; in the experiment with SW-620 colon, 27.5%; in the experiment on MCF7 breast, 17.6%; in the experiment on HCT-116 colon it was 14.6%; in the experiment on HCC-2998 colon, 61.6%; in the experiment on KM12 colon, 69.7%. Moreover, in the experiment on MDA-MB-468 breast, the growth is 16.7%.
Turning to `O=C(Nc1nc2ccccc2s1)c1ccc(Br)cc1`, the growth is 80.1% in the experiment on SR leukemia; 64.2% in the experiment on RPMI-8226 leukemia; 98.5% with OVCAR-8 ovarian; 92.9% in the experiment with OVCAR-5 ovarian; 80.6% in the experiment on OVCAR-4 ovarian; 104% in the experiment on SK-OV-3 ovarian. In addition, the growth is 75.1% with IGROV1 ovarian; 111% in the experiment on OVCAR-3 ovarian; 95.5% in the experiment on HS 578T breast; 76.7% in the experiment on NCI/ADR-RES ovarian; 44.1% in the experiment on T-47D breast; 90.3% in the experiment with BT-549 breast. Besides, the growth in the experiment on MDA-MB-435 melanoma was 88.8%; in the experiment with SW-620 colon it was 95%; with MCF7 breast, 41.6%; in the experiment with HCT-116 colon, 86.2%; in the experiment on HCC-2998 colon, 78.3%; in the experiment on KM12 colon, 72.4%. In addition, in the experiment on MDA-MB-468 breast, the growth is 37.9%.
Regarding `CC[C@]12C=CCN3CC[C@@]4(c5cc(C#CCNc6ccc(C)c(Nc7nccc(-c8cccnc8)n7)c6)c(OC)cc5N(C)[C@H]4[C@@](O)(C(=O)OC)[C@@H]1OC(C)=O)C32` (some centres not stated), the growth with SR leukemia was 21.3%; with RPMI-8226 leukemia it was 38.5%; in the experiment with OVCAR-8 ovarian it was 48.6%; in the experiment on OVCAR-5 ovarian, 81.9%; in the experiment on OVCAR-4 ovarian, 41.4%; in the experiment with SK-OV-3 ovarian, 110%. For the same compound, the growth in the experiment on IGROV1 ovarian was 60.7%; in the experiment with OVCAR-3 ovarian, 48.1%; in the experiment on HS 578T breast, 55.7%; in the experiment on NCI/ADR-RES ovarian, 54.4%; in the experiment with T-47D breast it was 45.5%; in the experiment on BT-549 breast it was -3.24% (active). Moreover, the growth in the experiment with MDA-MB-435 melanoma is 34%; with SW-620 colon it was 50%; in the experiment on MCF7 breast, 21.7%; with HCT-116 colon it was 27.2%; with HCC-2998 colon, 41.2%; in the experiment on KM12 colon, 44.9%. Also, the growth with MDA-MB-468 breast was 1.75% (active).
Regarding `N#Cc1c(NC(=O)c2ccc(C(F)(F)F)cc2)sc2c1CCC(O)=C2`, the growth in the experiment on SR leukemia is 8.2% (active); in the experiment with RPMI-8226 leukemia it was 9.09% (active); in the experiment on OVCAR-8 ovarian, 28.9%; in the experiment on OVCAR-5 ovarian, 82.8%; in the experiment with OVCAR-4 ovarian it was 41.6%; with SK-OV-3 ovarian, 17.9%. Besides, the growth in the experiment on IGROV1 ovarian was 38.3%; in the experiment with OVCAR-3 ovarian, 18.8%; with HS 578T breast, 12.3%; with NCI/ADR-RES ovarian it was -33.5% (active); in the experiment on T-47D breast, 22.9%; in the experiment with BT-549 breast, 58.7%. Moreover, the growth in the experiment with MDA-MB-435 melanoma is -33.8% (active); with SW-620 colon, 17.1%; in the experiment with MCF7 breast, 9.26% (active); with HCT-116 colon it was 23.9%; in the experiment with HCC-2998 colon it was 47.3%; with KM12 colon, 18.2%. Also, the growth in the experiment with MDA-MB-468 breast is -31.9% (active).
As for `O=C(NC(=S)N1CCN(c2ncnc3c2cnn3-c2ccccc2)CC1)c1ccc(Cl)cc1`, the growth is 13.9% in the experiment on SR leukemia; 69.1% in the experiment on RPMI-8226 leukemia; 38.3% with OVCAR-8 ovarian; 83.8% in the experiment with OVCAR-5 ovarian; 16.5% in the experiment on OVCAR-4 ovarian; 41.8% in the experiment with SK-OV-3 ovarian. The growth in the experiment with IGROV1 ovarian was 70.9%; in the experiment on OVCAR-3 ovarian, 48.1%; with HS 578T breast it was 32.7%; in the experiment on NCI/ADR-RES ovarian, 28.1%; in the experiment with T-47D breast it was 57.2%; in the experiment with BT-549 breast, 63.5%. Further, the growth with MDA-MB-435 melanoma is 89.2%; with SW-620 colon, 68.9%; in the experiment with MCF7 breast it was 38.9%; in the experiment on HCT-116 colon it was 41.9%; in the experiment with HCC-2998 colon it was 82.6%; with KM12 colon, 87.3%. Besides, the growth in the experiment with MDA-MB-468 breast is 64.6%.
Regarding `CN1C/C(=C\c2ccc(O)cc2O)c2[o+]c3cc(O)ccc3cc2C1`, the growth was 2.85% (active) in the experiment with SR leukemia; 33% in the experiment on RPMI-8226 leukemia; 62.7% with OVCAR-8 ovarian; 72.1% in the experiment on OVCAR-5 ovarian; 68.2% in the experiment with OVCAR-4 ovarian; 105% in the experiment with SK-OV-3 ovarian. Also, the growth is 34.8% in the experiment with IGROV1 ovarian; -8.86% (active) with OVCAR-3 ovarian; 50.1% in the experiment with HS 578T breast; 107% in the experiment with NCI/ADR-RES ovarian; 3.02% (active) in the experiment on T-47D breast; 39.8% in the experiment on BT-549 breast. Also, the growth in the experiment on MDA-MB-435 melanoma is 20.4%; in the experiment on SW-620 colon, 23.1%; in the experiment on MCF7 breast, 11%; in the experiment with HCT-116 colon it was 16.4%; in the experiment with HCC-2998 colon it was 25.2%; with KM12 colon, 25%. Besides, the growth with MDA-MB-468 breast was -16.3% (active).
Regarding `COc1nccnc1NS(=O)(=O)c1ccc(NC2=C(Cl)C(=O)c3nc(C)ccc3C2=O)cc1`, the growth in the experiment with SR leukemia was 115%; in the experiment with RPMI-8226 leukemia, 94.5%; in the experiment on OVCAR-8 ovarian it was 99.5%; in the experiment with OVCAR-5 ovarian, 112%; with OVCAR-4 ovarian, 86.5%; in the experiment with SK-OV-3 ovarian, 91.4%. For the same compound, the growth with IGROV1 ovarian was 113%; with OVCAR-3 ovarian it was 83.2%; in the experiment with HS 578T breast, 92.8%; with NCI/ADR-RES ovarian, 92.4%; in the experiment with T-47D breast, 101%; in the experiment with BT-549 breast it was 101%. Further, the growth in the experiment with MDA-MB-435 melanoma was 103%; with SW-620 colon it was 115%; in the experiment on MCF7 breast it was 108%; with HCT-116 colon it was 92%; in the experiment on HCC-2998 colon it was 103%; in the experiment with KM12 colon it was 111%. In addition, the growth in the experiment with MDA-MB-468 breast is 9.69% (active).
